Test results: article PMC5540273 (PLoS ONE, 2017)

Tested on: EPHA7
Details: concentration: 1 μM,replicates: in singlicate; n = 1
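Also: KINOMEscan kinase panel screen.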

Row | Structure (SMILES) | %Inh
1 | Cl.Cl.NC[C@H](Cc1ccc(C(F)(F)F)cc1)NC(=O)c1cc(Br)c(-c2ccnc3[nH]ccc23)s1 [GSK1487252] | 10%
2 | Nc1nc(Nc2ccccc2)cc(-c2ccc3c(N)n[nH]c3c2)n1 [GSK2225749] | 0%
3 | CC(C)Nc1cc(-c2ccc3c(N)n[nH]c3c2)nc(N)n1 [GSK2221681] | 12%
4 | CC(C)N1C(=O)Cc2cc(Nc3ncc(C(F)(F)F)c(NCc4cccc(S(C)(=O)=O)c4)n3)ccc21 | 12%
5 | Cl.Cl.NC[C@H](CC1CCCCC1)NC(=O)c1cc(Br)c(-c2ccnc3[nH]ccc23)s1 [GSK1581427] | 14%
6 | CN(C)CC(O)COc1ccc(Nc2nccc(-c3cnn4nc(N5CCOCC5)ccc34)n2)cc1 (centres unmarked) [GW767488] | 9%
7 | CCN(CC)CCOc1ccc(Nc2ncc3cc(-c4c(Cl)cccc4Cl)c(=O)n(C)c3n2)cc1 [SB-601273] | 11%
8 | Cc1n[nH]c2ccc(-c3cc(OC[C@@H](N)Cc4ccccc4)cnc3-c3ccoc3)cc12.O=C(O)C(F)(F)F.O=C(O)C(F)(F)F [GSK507358] | 10%
9 | Cc1occc1-c1nc(N)c(OC[C@@H](N)Cc2c[nH]c3ccccc23)cc1-c1cc2c(C)n[nH]c2cn1 [GSK1660450] | 3%
10 | C[C@@H]1CCN(C(=O)CC#N)C[C@@H]1N(C)c1ncnc2[nH]ccc12 | 21%
11 | Cl.Oc1cc(-c2nc(-c3ccccc3)[nH]c2-c2ccncc2)ccc1Cl [SB-386023] | 9%
12 | O=C(NCCCN1CCOC1=O)c1cnc(NCc2cc(Cl)ccc2Cl)nc1NC1CCCC1 | 2%
13 | Cc1cc(C(=O)Nc2ccc(Oc3ccc4nc(NC(=O)C5CC5)cn4n3)cc2)nn1-c1ccccc1 | 0%
14 | Cl.Cl.Nc1nc(-c2ccc3c(N)n[nH]c3c2)cc(N2CCCC(NC(=O)c3ccccc3)C2)n1 (centres unmarked) [GSK2286775] | 11%
15 | CCN(CC)CCCCNc1ncc2cc(-c3c(Cl)cccc3Cl)c(NC(=O)NC(C)(C)C)nc2n1 | 0%
16 | Cc1ccc2c(-c3ccncc3)c(-c3ccc(F)cc3)nn2c1.Cl [GW461484] | 7%
17 | COc1ccc(C[C@@H](CN)NC(=O)c2cc(Br)c(-c3ccnc4[nH]ccc34)s2)cc1.Cl.Cl [GSK1389063] | 12%
18 | O=C(NCCNc1ccnc(NCc2ccc(F)cc2)n1)c1cc2ccccc2s1 [GSK1379944] | 12%
19 | CN(C)CCOc1ccc(-c2cc(-c3c[nH]nc3-c3ccccn3)ccn2)cc1 [GW835314] | 8%
20 | CNC(=O)c1ccccc1Sc1ccc2c(/C=C/c3ccccn3)n[nH]c2c1 | 0%
21 | NC(=O)c1cc(-c2ccccc2)cc2c(C3CCNCC3)c[nH]c12 [GSK301362] | 20%
22 | CCn1c(-c2nonc2N)nc2c(C#CC(C)(C)O)nc(OCCN)cc21.Cl.Cl [GSK902056] | 0%
23 | C[C@H]1Oc2cc(cnc2N)-c2c(nn(C)c2C#N)CN(C)C(=O)c2ccc(F)cc21 | 35%
24 | C=CC(=O)Nc1cc2c(Nc3ccc(F)c(Cl)c3)ncnc2cc1OCCCN1CCOCC1 [GW781483] | 8%
25 | Cc1ccc(-n2nc(C(C)(C)C)cc2NC(=O)Nc2ccc(OCCN3CCOCC3)c3ccccc23)cc1 [GW839464] | 72%
26 | Cc1cc2cn[nH]c2cc1-c1cccc2c(N)c(C(N)=O)nnc12 | 19%
